Consider seven sequences from article PMC8384837, “Expanding the binding specificity for RNA recognition by a PUF domain”.

Common to all, as to assay: yeast three-hybrid, YBZ-1, SC-Leu-His + 0.5 mM 3-AT, 4 days
Conditions in all cases: tags: N-Gal4 AD-HA kept; label: inside an RPR1-promoter hybrid RNA with tandem MS2 sites; ssRNA

One test concerns the target PUM1 PUF domain R1-KVS (Homo sapiens, UniProt Q14671 828-1176, S863K;R864V;Q867S). An outline of the steps:
(§1)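 A centromeric plasmid in strain YBZ-1 co-expressed Pumilio-1 PUF domain libraries, randomized at the three base-contacting residues of each repeat, with matching RNA elements; the strain carries a LexA–MS2 coat fusion and a HIS3 reporter. After four days on SC-Leu (input) or SC-Leu-His + 0.5 mM 3-AT (selection), the repeat regions were PCR-amplified and Illumina-sequenced. The interaction score is the log change in variant frequency from input to selection, using log2 and a pseudocount of 1 where absent.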

Another test addresses PUM1 PUF domain R7-KWK (Homo sapiens, UniProt Q14671 828-1176, S1079K;N1080W;E1083K). The procedure, abridged:
as §1

A further test deals with PUM1 PUF domain R7-RSR (Homo sapiens, UniProt Q14671 828-1176, S1079R;N1080S;E1083R). The procedure, abridged: as §1
A further test deals with PUM1 PUF domain R5-RNG (Homo sapiens, UniProt Q14671 828-1176, C1007R;R1008N;Q1011G). An outline of the steps: as §1
The target in another test is PUM1 PUF domain R5-LYG (Homo sapiens, UniProt Q14671 828-1176, C1007L;R1008Y;Q1011G). The procedure, abridged: as §1
For another test, the target named is PUM1 PUF domain R3-RSW (Homo sapiens, UniProt Q14671 828-1176, C935R;R936S;Q939W). The procedure, abridged: as §1
The target of another test is PUM1 PUF domain R3-TFG (Homo sapiens, UniProt Q14671 828-1176, C935T;R936F;Q939G). An outline of the steps: as §1
The next test has as its target PUM1 PUF domain R3-LFT (Homo sapiens, UniProt Q14671 828-1176, C935L;R936F;Q939T). The procedure, abridged: as §1
Another test addresses PUM1 PUF domain R3-IFV (Homo sapiens, UniProt Q14671 828-1176, C935I;R936F;Q939V). An outline of the steps: as §1
The next test concerns the target PUM1 PUF domain R3-DHV (Homo sapiens, UniProt Q14671 828-1176, C935D;R936H;Q939V). An outline of the steps:
as §1

Another test addresses PUM1 PUF domain R5-WHC (Homo sapiens, UniProt Q14671 828-1176, C1007W;R1008H;Q1011C). The procedure, abridged: as §1
For another test, the target named is PUM1 PUF domain R5-FHT (Homo sapiens, UniProt Q14671 828-1176, C1007F;R1008H;Q1011T). The procedure, abridged: as §1

In the case of “GGCUAGAACUAGUGGAUCCCCCGGCGCCCGGCGGCUCGAGCCCGGGUAAGUGUAAAUCGUCUGCAUGCCGCCGGGCGCCAUGCCUGCAGGUCGACUCUAGAAAACAUG”, the binding signal with PUM1 PUF domain R1-KVS was 5.01 log2 enrichment (interaction score).

Take “GGCUAGAACUAGUGGAUCCCCCGGCGCCCGGCGGCUCGAGCCCGGGUAAGUCUAAAUAGUCUGCAUGCCGCCGGGCGCCAUGCCUGCAGGUCGACUCUAGAAAACAUG”: the figures for the binding signal in the test with PUM1 PUF domain R7-KWK and with PUM1 PUF domain R7-RSR were 2.57 log2 enrichment (interaction score) and 3.42 log2 enrichment (interaction score), respectively.

As for “GGCUAGAACUAGUGGAUCCCCCGGCGCCCGGCGGCUCGAGCCCGGGUAAGUAUAAAUAGUCUGCAUGCCGCCGGGCGCCAUGCCUGCAGGUCGACUCUAGAAAACAUG”, the binding signal in the test with PUM1 PUF domain R7-KWK is 2.56 log2 enrichment (interaction score).

As to “GGCUAGAACUAGUGGAUCCCCCGGCGCCCGGCGGCUCGAGCCCGGGUAAGUGUUAAUAGUCUGCAUGCCGCCGGGCGCCAUGCCUGCAGGUCGACUCUAGAAAACAUG”, the figures for the binding signal with PUM1 PUF domain R5-RNG and in the test with PUM1 PUF domain R5-LYG were 4.63 log2 enrichment (interaction score) and 2.42 log2 enrichment (interaction score), respectively.

Regarding “GGCUAGAACUAGUGGAUCCCCCGGCGCCCGGCGGCUCGAGCCCGGGUAAGUGUAAGUAGUCUGCAUGCCGCCGGGCGCCAUGCCUGCAGGUCGACUCUAGAAAACAUG”, the binding signal with PUM1 PUF domain R3-RSW was 0.87 log2 enrichment (interaction score); in the test with PUM1 PUF domain R3-TFG, 2.15 log2 enrichment (interaction score); with PUM1 PUF domain R3-LFT, 6.89 log2 enrichment (interaction score); with PUM1 PUF domain R3-IFV, 3.32 log2 enrichment (interaction score); in the test with PUM1 PUF domain R3-DHV, 1.77 log2 enrichment (interaction score).

Turning to “GGCUAGAACUAGUGGAUCCCCCGGCGCCCGGCGGCUCGAGCCCGGGUAAGUGUAACUAGUCUGCAUGCCGCCGGGCGCCAUGCCUGCAGGUCGACUCUAGAAAACAUG”, the binding signal with PUM1 PUF domain R3-TFG was 0.95 log2 enrichment (interaction score).

On to “GGCUAGAACUAGUGGAUCCCCCGGCGCCCGGCGGCUCGAGCCCGGGUAAGUGUCAAUAGUCUGCAUGCCGCCGGGCGCCAUGCCUGCAGGUCGACUCUAGAAAACAUG”, for which the figures for the binding signal in the test with PUM1 PUF domain R5-RNG, with PUM1 PUF domain R5-WHC and with PUM1 PUF domain R5-FHT were 2.64 log2 enrichment (interaction score), 3.6 log2 enrichment (interaction score) and 2.81 log2 enrichment (interaction score), respectively.
